Assay results as given in PubChem BioAssay (EPA / NIEHS).
Activity calls are given as the source filed them. Rule for the calls: active = hit-call score of the fitted dose curve at least 0.9, where 1 is the maximum; inactive = score below 0.9.

What was measured:
[1] = ATG_E_Box_CIS: Attagene CIS-FACTORIAL HepG2 Assay for human Enhancer Box (E-box) (AID 2282936); details: HepG2 E-box cis-reporter transcription, actives raise or lower the signal
In short: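 First, HepG2 cells receive multiple cis-regulated reporter constructs by transient transfection. Next, chemicals are applied for 24 h. Finally, reporter mRNA is quantified via RT-PCR and capillary electrophoresis, with DMSO as baseline.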

[2] = ATG_M_61_CIS: Attagene CIS-FACTORIAL HepG2 Assay for M61 Transcription Factor (Internal Marker) (AID 2282937); details: HepG2 Attagene CIS-FACTORIAL M61 internal marker reporter; actives raise or lower the signal
In short: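 Human liver HepG2, transient MRTU transfection (cis promoter elements), 24 h compound. Total RNA → oligo(dT) RT → PCR → FAM label → HpaI → CE. Internal background marker; bidirectional fitting, DMSO = baseline.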

[3] = ATG_M_19_CIS: Attagene CIS-FACTORIAL HepG2 Assay for M19 Transcription Factor (Internal Marker) (AID 2282939); details: HepG2 Attagene CIS-FACTORIAL M19 internal marker reporter; actives raise or lower the signal
In short: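 Chemical-treated HepG2 (24 h) with MRTU constructs; reporter transcripts detected by fluorescent RT-PCR fragment analysis on capillary electrophoresis. Internal background marker, DMSO as baseline.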

[4] = target: Hepatocyte nuclear factor 3-beta (Homo sapiens) (UniProt Q9Y261); experiment: ATG_FoxA2_CIS: Attagene CIS-FACTORIAL HepG2 Assay for human Forkhead box A2 (FOXA2) (AID 2282942); details: HepG2 cis-reporter transcription factor activity, 24 h; actives raise or lower the signal
In short: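 Transient MRTU transfection of HepG2 liver cells; 24 h treatment; total RNA → oligo(dT) RT → PCR → FAM primer extension → HpaI cut → CE. Bidirectional fit vs DMSO.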

[5] = ATG_FoxO_CIS: Attagene CIS-FACTORIAL HepG2 Assay for human Forkhead box O (FoxO) (AID 2282943); details: HepG2 Attagene cis-reporter, FoxO element, mRNA; actives raise or lower the signal
In short: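 Read-out: fluorescence of 6-FAM-labelled reporter cDNA fragments resolved by capillary electrophoresis. Transiently transfected HepG2 cells were dosed for 24 h; activity fitted in both directions relative to DMSO controls.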

[6] = ATG_GATA_CIS: Attagene CIS-FACTORIAL HepG2 Assay for human GATA Binding Protein (AID 2282944); details: HepG2 GATA cis-element reporter, Attagene multiplex mRNA; actives raise or lower the signal
In short: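 Transfected cis-reporter HepG2 cells were treated with chemicals for 24 hours. Total RNA was then converted to cDNA, amplified with reporter-specific primers and analysed by fluorescent capillary electrophoresis, using DMSO-treated wells as baseline.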

[7] = ATG_GLI_CIS: Attagene CIS-FACTORIAL HepG2 Assay for human Zinc Finger Protein GLI1 (AID 2282945); details: HepG2, Attagene cis-factorial reporter mRNA, GLI element; actives raise or lower the signal
In short: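 Transiently transfected HepG2 cells report endogenous transcription factor activity via cis-element-driven reporter units. After 24 h compound exposure, reporter mRNA was measured by RT-PCR with capillary electrophoresis; bidirectional fitting against DMSO baseline.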

[8] = target: Bile acid receptor (Homo sapiens) (UniProt Q96RI1); experiment: ATG_IR1_CIS: Attagene CIS-FACTORIAL HepG2 Assay for human Nuclear Receptor Subfamily 1 Group H Member 4 (NR1H4), IR1 submotif (AID 2282946); details: IR1 reporter transcription, actives raise or lower the signal
In short: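 HepG2 cells transiently transfected with multiple cis-promoter-driven reporter units to measure endogenous transcription factor activity; 24 h exposure. Reporter mRNA read by RT-PCR, FAM labelling, HpaI digestion and capillary electrophoresis. Bidirectional fit versus DMSO.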

[9] = ATG_ISRE_CIS: Attagene CIS-FACTORIAL HepG2 Assay for human Interferon Regulatory Factor 1 (IRF1) binding to an Interferon-Stimulated Response Element (ISRE) (AID 2282948); details: HepG2 ISRE cis-reporter (Attagene), mRNA transcription readout; actives raise or lower the signal
In short: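 HepG2 cells transiently transfected with multiplexed cis-promoter reporter units; after 24 h compound exposure, reporter mRNA quantified by RT-PCR, FAM labelling, HpaI digestion and capillary electrophoresis. Bidirectional fit versus DMSO baseline.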

[10] = ATG_M_32_CIS: Attagene CIS-FACTORIAL HepG2 Assay for M32 Transcription Factor (Internal Marker) (AID 2282949); details: HepG2 Attagene cis-factorial M32 reporter, mRNA; actives raise or lower the signal;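 note: background control marker of the multiplexed CIS panel rather than a real target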
In short: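 Internal background marker read-out: RT-PCR/capillary electrophoresis fluorescence of reporter transcripts from transiently transfected HepG2 cells after 24 h chemical exposure. Activity fitted bidirectionally relative to DMSO negative control.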

[11] = ATG_M_06_CIS: Attagene CIS-FACTORIAL HepG2 Assay for M06 Transcription Factor (Internal Marker) (AID 2282950); details: HepG2 Attagene CIS-FACTORIAL M06 internal marker reporter; actives raise or lower the signal
In short: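 Cells (HepG2, transiently carrying cis-driven reporter units) receive chemical for 24 h before RNA isolation. Reporter cDNA is PCR-amplified, FAM-labelled by primer extension, HpaI-digested and sized on a capillary analyser.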

[12] = target: Hepatocyte nuclear factor 6 (Homo sapiens) (UniProt Q9UBC0); experiment: ATG_HNF6_CIS: Attagene CIS-FACTORIAL HepG2 Assay for human Hepatocyte Nuclear Factor 6 (HNF6) (AID 2282952); details: HepG2 Attagene cis-factorial HNF6 reporter transcription; actives raise or lower the signal
In short: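 Transiently transfected HepG2 cells expressing cis-regulated reporter transcription units were exposed to chemical for 24 h in a 24-well format. Reporter transcript abundance was determined by fluorescence capillary electrophoresis.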

[13] = ATG_MRE_CIS: Attagene CIS-FACTORIAL HepG2 Assay for human Metal Responsive Element (MRE) (AID 2282954); details: HepG2 MRE cis-reporter transcription, Attagene multiplex; actives raise or lower the signal
In short: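 Fluorescent reporter fragments separated by capillary electrophoresis give mRNA induction for the MRE unit after 24 h treatment of transfected HepG2 cells. Endogenous transcription-factor activity is read; DMSO serves as negative control and baseline.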

[14] = ATG_PBREM_CIS: Attagene CIS-FACTORIAL HepG2 Assay for human Phenobarbital-responsive Enhancer Module (PBREM) (AID 2282955); details: HepG2 PBREM cis-reporter, Attagene multiplexed transcription; actives raise or lower the signal
In short: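 Endogenous transcription factors in human liver HepG2 cells drive a PBREM cis-element reporter, whose transcript level after 24 h treatment is quantified by RT-PCR with capillary electrophoresis; activity fitted in both directions against DMSO.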

[15] = ATG_Ets_CIS: Attagene CIS-FACTORIAL HepG2 Assay for human Erythroblast Transformation Specific (ETS) (AID 2282941); details: HepG2 ETS cis-reporter transcription, actives raise or lower the signal
In short: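 HepG2 cells transiently transfected with cis-promoter reporter transcription units were dosed for 24 h; reporter mRNA was measured by RT-PCR, 6-FAM primer extension, HpaI digestion and capillary electrophoresis, with bidirectional fitting against DMSO baseline.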

[16] = target: Hypoxia-inducible factor 1-alpha (Homo sapiens) (UniProt Q16665); experiment: ATG_HIF1a_CIS: Attagene CIS-FACTORIAL HepG2 Assay for human Hypoxia Inducible Factor 1 (HIF1A) (AID 2282951); details: HepG2 Attagene cis-factorial HIF1a reporter transcription; actives raise or lower the signal
In short: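 Transient MRTU transfection of human HepG2 liver cells, 24 h compound treatment, then total RNA isolation, oligo(dT) reverse transcription, PCR amplification, fluorescent labelling and capillary electrophoresis of reporter fragments. Gain or loss relative to DMSO.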

[17] = target: Heat shock factor protein 1 (Homo sapiens) (UniProt Q00613); experiment: ATG_HSE_CIS: Attagene CIS-FACTORIAL HepG2 Assay for human Heat Shock Transcription Factor 1 (HSE) (AID 2282953); details: HepG2 HSE cis-reporter, Attagene RNA transcription; actives raise or lower the signal
In short: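 Liver-derived HepG2 cells carry transiently introduced multiple reporter units governed by cis promoters. Reporter RNA measured 24 h post-dose through reverse transcription, PCR amplification, fluorescent labelling and capillary electrophoresis, normalised to DMSO.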

[18] = ATG_GRE_CIS: Attagene CIS-FACTORIAL HepG2 Assay for human Glucocorticoid Response Elements (GRE) (AID 2282947); details: HepG2 GRE cis-reporter, Attagene multiplex mRNA; actives raise or lower the signal
In short: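 Endogenous transcription factor activity is read through cis-element reporter constructs transiently transfected into HepG2 cells. After 24 h treatment, labelled RT-PCR products are resolved by capillary electrophoresis; DMSO sets baseline for bidirectional curve fitting.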

Sequence of Heat shock factor protein 1 (Homo sapiens) (Q00613 whole entry, looked up): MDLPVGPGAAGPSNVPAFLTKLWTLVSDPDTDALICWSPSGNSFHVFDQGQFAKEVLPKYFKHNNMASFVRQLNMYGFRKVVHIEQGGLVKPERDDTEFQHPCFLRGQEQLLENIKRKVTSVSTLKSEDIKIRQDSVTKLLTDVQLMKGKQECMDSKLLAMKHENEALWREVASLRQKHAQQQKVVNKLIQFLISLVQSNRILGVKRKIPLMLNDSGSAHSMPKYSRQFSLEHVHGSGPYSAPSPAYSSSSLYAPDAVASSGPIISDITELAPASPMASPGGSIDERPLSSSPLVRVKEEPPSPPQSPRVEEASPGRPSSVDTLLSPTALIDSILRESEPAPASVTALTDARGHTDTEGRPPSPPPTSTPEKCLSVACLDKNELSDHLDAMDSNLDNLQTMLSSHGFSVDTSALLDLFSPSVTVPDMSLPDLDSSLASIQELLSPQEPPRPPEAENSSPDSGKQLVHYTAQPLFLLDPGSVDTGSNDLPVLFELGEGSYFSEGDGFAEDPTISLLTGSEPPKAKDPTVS
Sequence of Hepatocyte nuclear factor 6 (Homo sapiens) (Q9UBC0 whole entry, looked up): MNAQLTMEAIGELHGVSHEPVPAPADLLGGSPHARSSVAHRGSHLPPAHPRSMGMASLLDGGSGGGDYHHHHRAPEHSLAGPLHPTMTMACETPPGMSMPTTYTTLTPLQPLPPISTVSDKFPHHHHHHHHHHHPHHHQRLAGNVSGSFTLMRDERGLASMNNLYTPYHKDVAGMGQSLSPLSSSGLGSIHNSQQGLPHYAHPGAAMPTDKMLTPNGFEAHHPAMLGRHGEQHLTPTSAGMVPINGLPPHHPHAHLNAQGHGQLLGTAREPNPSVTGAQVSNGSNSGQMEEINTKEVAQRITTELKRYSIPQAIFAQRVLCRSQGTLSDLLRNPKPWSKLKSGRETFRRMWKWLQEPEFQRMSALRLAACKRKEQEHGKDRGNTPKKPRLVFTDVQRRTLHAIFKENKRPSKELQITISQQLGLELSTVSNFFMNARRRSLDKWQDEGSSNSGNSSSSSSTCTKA
Sequence of Bile acid receptor (Homo sapiens) (Q96RI1 whole entry, looked up): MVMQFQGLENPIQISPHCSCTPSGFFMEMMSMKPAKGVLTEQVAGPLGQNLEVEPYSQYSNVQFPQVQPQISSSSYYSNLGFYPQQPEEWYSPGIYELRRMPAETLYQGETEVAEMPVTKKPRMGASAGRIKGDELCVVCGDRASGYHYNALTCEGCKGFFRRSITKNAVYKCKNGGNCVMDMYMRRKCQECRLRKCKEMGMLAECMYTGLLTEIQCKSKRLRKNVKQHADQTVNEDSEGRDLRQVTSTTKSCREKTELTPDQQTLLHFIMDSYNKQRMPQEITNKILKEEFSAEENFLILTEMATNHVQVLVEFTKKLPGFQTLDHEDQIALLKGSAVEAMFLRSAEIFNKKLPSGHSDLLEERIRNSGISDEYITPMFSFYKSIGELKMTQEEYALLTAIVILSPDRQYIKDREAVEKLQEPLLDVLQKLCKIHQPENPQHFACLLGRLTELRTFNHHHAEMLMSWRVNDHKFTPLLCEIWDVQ
Sequence of Hypoxia-inducible factor 1-alpha (Homo sapiens) (Q16665 whole entry, looked up, the tested form may be a part): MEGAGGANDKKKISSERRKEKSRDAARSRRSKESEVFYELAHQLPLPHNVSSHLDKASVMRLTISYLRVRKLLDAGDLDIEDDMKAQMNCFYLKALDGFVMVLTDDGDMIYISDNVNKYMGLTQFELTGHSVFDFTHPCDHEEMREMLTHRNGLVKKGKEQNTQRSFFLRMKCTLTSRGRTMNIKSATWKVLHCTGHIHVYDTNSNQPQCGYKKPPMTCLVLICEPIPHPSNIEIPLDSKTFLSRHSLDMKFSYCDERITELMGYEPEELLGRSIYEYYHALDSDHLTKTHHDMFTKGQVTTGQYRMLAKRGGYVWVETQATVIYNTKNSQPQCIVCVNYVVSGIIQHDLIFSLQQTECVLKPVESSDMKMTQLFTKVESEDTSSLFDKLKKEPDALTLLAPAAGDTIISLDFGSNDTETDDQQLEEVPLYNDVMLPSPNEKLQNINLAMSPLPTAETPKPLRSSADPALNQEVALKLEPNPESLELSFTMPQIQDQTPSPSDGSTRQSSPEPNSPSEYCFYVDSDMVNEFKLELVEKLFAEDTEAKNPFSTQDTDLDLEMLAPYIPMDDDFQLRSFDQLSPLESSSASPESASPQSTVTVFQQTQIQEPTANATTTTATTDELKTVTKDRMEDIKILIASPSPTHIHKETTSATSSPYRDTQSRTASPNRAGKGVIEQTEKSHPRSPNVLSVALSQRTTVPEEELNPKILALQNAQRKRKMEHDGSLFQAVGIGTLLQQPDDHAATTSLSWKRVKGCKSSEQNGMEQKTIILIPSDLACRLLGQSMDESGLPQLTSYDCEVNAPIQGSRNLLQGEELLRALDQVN
Sequence of Hepatocyte nuclear factor 3-beta (Homo sapiens) (Q9Y261 whole entry, looked up): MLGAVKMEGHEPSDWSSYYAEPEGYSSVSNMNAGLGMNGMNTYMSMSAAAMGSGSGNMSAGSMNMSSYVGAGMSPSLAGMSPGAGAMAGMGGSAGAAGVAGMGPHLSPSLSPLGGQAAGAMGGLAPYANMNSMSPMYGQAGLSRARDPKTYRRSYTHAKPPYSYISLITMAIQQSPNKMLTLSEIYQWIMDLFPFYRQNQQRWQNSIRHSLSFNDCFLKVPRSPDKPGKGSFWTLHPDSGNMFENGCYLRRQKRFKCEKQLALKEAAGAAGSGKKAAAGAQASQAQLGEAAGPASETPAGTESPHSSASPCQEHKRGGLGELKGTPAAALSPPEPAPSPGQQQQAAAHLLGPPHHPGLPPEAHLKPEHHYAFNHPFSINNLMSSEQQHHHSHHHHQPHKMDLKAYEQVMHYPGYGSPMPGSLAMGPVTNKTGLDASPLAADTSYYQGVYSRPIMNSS

## CCOC(=O)COC(=O)c1cc(Oc2ccc(C(F)(F)F)cc2Cl)ccc1[N+](=O)[O-]
[1]
  outcome: inactive
[2]
  outcome: inactive
[3]
  outcome: inactive
[4]
  outcome: inactive
[5]
  outcome: inactive
[6]
  outcome: inactive
[7]
  outcome: inactive
[8]
  outcome: inactive
[9]
  outcome: inactive
[10]
  outcome: inactive
[11]
  outcome: inactive
[12]
  outcome: inactive
[13]
  outcome: inactive
[14]
  outcome: inactive

## Oc1ccc2cc(SSc3ccc4cc(O)ccc4c3)ccc2c1
[1]
  outcome: inactive
[2]
  outcome: inactive
[3]
  outcome: inactive
[15]
  outcome: inactive
[4]
  outcome: inactive
[5]
  outcome: inactive
[6]
  outcome: inactive
[7]
  outcome: inactive
[8]
  outcome: inactive
[9]
  AC50: 100 µM (active)
[10]
  outcome: inactive
[11]
  outcome: inactive
[16]
  AC50: 30.6 µM (active)
[12]
  outcome: inactive
[17]
  AC50: 78.1 µM (active)
[13]
  AC50: 34.8 µM (active)
[14]
  outcome: inactive

## CC(=O)O[C@@H]1C[C@@H]2CC[C@@]1(C)C2(C)C
[1]
  outcome: inactive
[2]
  outcome: inactive
[15]
  outcome: inactive
[4]
  outcome: inactive
[6]
  outcome: inactive
[7]
  outcome: inactive
[8]
  outcome: inactive
[18]
  outcome: inactive
[9]
  outcome: inactive
[10]
  outcome: inactive
[11]
  outcome: inactive
[16]
  outcome: inactive
[12]
  outcome: inactive
[17]
  outcome: inactive
[13]
  outcome: inactive
[14]
  outcome: inactive

## CCCCCc1ccco1
[1]
  outcome: inactive
[2]
  outcome: inactive
[3]
  outcome: inactive
[15]
  outcome: inactive
[4]
  outcome: inactive
[5]
  outcome: inactive
[6]
  outcome: inactive
[7]
  outcome: inactive
[8]
  AC50: 105 µM (active)
[18]
  outcome: inactive
[9]
  outcome: inactive
[10]
  outcome: inactive
[16]
  outcome: inactive
[12]
  outcome: inactive
[17]
  AC50: 115 µM (active)
[13]
  outcome: inactive
[14]
  outcome: inactive

## CSCCC=O
[1]
  outcome: inactive
[2]
  outcome: inactive
[3]
  outcome: inactive
[15]
  outcome: inactive
[4]
  outcome: inactive
[6]
  outcome: inactive
[7]
  outcome: inactive
[8]
  outcome: inactive
[18]
  outcome: inactive
[9]
  outcome: inactive
[10]
  outcome: inactive
[11]
  outcome: inactive
[16]
  outcome: inactive
[12]
  outcome: inactive
[13]
  outcome: inactive
[14]
  outcome: inactive

## CCN(CC)C(=O)N(CC)CC
[1]
  outcome: inactive
[2]
  outcome: inactive
[3]
  outcome: inactive
[15]
  outcome: inactive
[4]
  outcome: inactive
[5]
  outcome: inactive
[6]
  outcome: inactive
[7]
  outcome: inactive
[8]
  outcome: inactive
[18]
  outcome: inactive
[9]
  outcome: inactive
[10]
  outcome: inactive
[11]
  outcome: inactive
[12]
  outcome: inactive
[17]
  outcome: inactive
[13]
  outcome: inactive
[14]
  outcome: inactive

## CCOC(=O)c1ccc(N)cc1
[1]
  outcome: inactive
[2]
  outcome: inactive
[3]
  outcome: inactive
[15]
  outcome: inactive
[4]
  outcome: inactive
[5]
  outcome: inactive
[7]
  outcome: inactive
[8]
  outcome: inactive
[18]
  outcome: inactive
[9]
  outcome: inactive
[10]
  outcome: inactive
[11]
  outcome: inactive
[12]
  outcome: inactive
[17]
  AC50: 25.7 µM (active)
[13]
  outcome: inactive
[14]
  outcome: inactive

## O=C1OC(=O)c2c(Br)c(Br)c(Br)c(Br)c21
[1]
  outcome: inactive
[2]
  outcome: inactive
[3]
  outcome: inactive
[15]
  outcome: inactive
[4]
  outcome: inactive
[5]
  AC50: 165 µM (active)
[6]
  outcome: inactive
[7]
  outcome: inactive
[18]
  outcome: inactive
[9]
  outcome: inactive
[10]
  outcome: inactive
[11]
  outcome: inactive
[12]
  outcome: inactive
[13]
  outcome: inactive
[14]
  outcome: inactive
